# 12-hLO inh = 12-hLO (ALOX12) enzyme inhibition | P18054 | purified 12-hLO, xylenol orange hydroperoxide absorbance | Potency, µM (series often up to 57.1 µM), without a hit: top-dose activity change, negative = inhibition, usual class: inhibitors | 150,000 compounds, 0.12% hits | AID 1452; note: potency is the fitted concentration of half-maximal effect; nearly all actives have a fitted effect of over 55% in size
#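 Purified human 12hLO (150 nM), preincubated 15 min with compound, then 40 uM arachidonic acid for 30 min, room temperature, Hepes pH 7.0 with 0.01% Triton X-100. Hydroperoxide detected by ferrous iron/xylenol orange; 573/405 nm absorbance ratio gives reaction progress.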
# IMPase inh = IMPase inhibition in cells. CHO-M1 cells, IP1 accumulation, HTRF TR-FRET ratio. inhibition (IP1 accumulation), % at 46.1 µM. 120,000 tested, under 10 active. AID 901; active = well fitted curve in the direction sought with a large enough effect in the signal ratio, not every such curve was filed as active; inconclusive = small, poorly fitted or top-dose-only effect, or a change in a side signal; inactive = no such curve, though single readings can be large or run the other way; the % refers to the signal ratio;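 note: cells stimulated with carbachol in lithium chloride buffer; plate controls were DMSO basal wells for no effect and reference inhibitor wells for full effect; higher means more IMPase inhibition seen as more IP1 and lower FRET ratio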
# Target sequence (P97697 whole entry, looked up): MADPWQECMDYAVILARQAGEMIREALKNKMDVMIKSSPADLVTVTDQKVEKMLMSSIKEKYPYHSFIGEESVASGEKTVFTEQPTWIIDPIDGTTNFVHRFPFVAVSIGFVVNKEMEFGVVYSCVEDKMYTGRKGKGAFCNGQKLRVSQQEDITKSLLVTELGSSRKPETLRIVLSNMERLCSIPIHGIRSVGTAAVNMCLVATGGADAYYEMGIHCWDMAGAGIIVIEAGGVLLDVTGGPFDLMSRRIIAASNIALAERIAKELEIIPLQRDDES
#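 Cellular IMPase inhibition is scored as a rise in cytosolic IP1, detected by competitive TR-FRET between d2-labelled IP1 and a europium anti-IP1 antibody. M1-expressing CHO cells were stimulated with carbachol for 30 min at 37C, with lithium (50 mM LiCl) present in the buffer.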
# PNC assembly inh = perinucleolar compartment assembly inhibition. PC3M PTB-GFP, PNC prevalence imaging, 16 h; hits give low values. activity change (PNC), negative = inhibition, % at 10 µM. 140,000 compounds, 3.1% hits;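 active = readout at or below -70, meaning at least 70% loss of cells showing the perinucleolar compartment, a nuclear body marking cancer cells; inconclusive = readout between -30 and a set limit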;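 note: plate controls were DMSO wells for no effect and camptothecin positive control wells for full effect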
#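 PC3M cells stably expressing PTB-GFP, 750–1000 cells/well, treated 16 h at 37 °C with compound (23 nl of library stock), in duplicate. After paraformaldehyde fixation and Hoechst stain, imaged at 20x; PNC prevalence scored by image analysis.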
# IMPase Li inh = IMPase inhibition in cells with lithium potentiation; CHO-M1 cells, IP1 TR-FRET (IP-One), carbachol + lithium; Potency, µM (doses to about 59.4 µM), for the others: top-dose activity, negative = IMPase inhibition, most hits filed as inhibitors; 210,000 compounds, 0.35% hits; AID 1457;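 note: IP1 builds up when IMPase is blocked and the TR-FRET signal falls; potency is the fitted concentration of half-maximal effect; plate controls were basal vehicle for no effect and high inhibitor control for full effect; nearly all actives have a fitted effect of over 50% in size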
#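 Test compounds were applied to CHO-M1 cells previously cultured for 16–30 h at 2000 per well. A small lithium amount accompanied them; after 30 min at 37C, IP1 was quantified by TR-FRET.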
# ALDH1A1 inh = blocks purified human ALDH1A1 activity; 220,000 compounds, 7.3% hits; Purified ALDH1A1, NADH fluorescence, propionaldehyde substrate; AID 1030; Potency, µM (series often up to 75.3 µM), for inactives: top-dose activity, negative = inhibition, most hits filed as inhibitors; P00352; active = well fitted inhibition curve with a large enough effect, not every such curve was filed as active; inconclusive = small, poorly fitted or top-dose-only effect, or another doubt; inactive = no such curve, though single readings can be large or run the other way;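 note: potency is the fitted concentration of half-maximal effect; plate controls were no enzyme wells and a reference inhibitor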
# Target sequence (P00352 whole entry, looked up): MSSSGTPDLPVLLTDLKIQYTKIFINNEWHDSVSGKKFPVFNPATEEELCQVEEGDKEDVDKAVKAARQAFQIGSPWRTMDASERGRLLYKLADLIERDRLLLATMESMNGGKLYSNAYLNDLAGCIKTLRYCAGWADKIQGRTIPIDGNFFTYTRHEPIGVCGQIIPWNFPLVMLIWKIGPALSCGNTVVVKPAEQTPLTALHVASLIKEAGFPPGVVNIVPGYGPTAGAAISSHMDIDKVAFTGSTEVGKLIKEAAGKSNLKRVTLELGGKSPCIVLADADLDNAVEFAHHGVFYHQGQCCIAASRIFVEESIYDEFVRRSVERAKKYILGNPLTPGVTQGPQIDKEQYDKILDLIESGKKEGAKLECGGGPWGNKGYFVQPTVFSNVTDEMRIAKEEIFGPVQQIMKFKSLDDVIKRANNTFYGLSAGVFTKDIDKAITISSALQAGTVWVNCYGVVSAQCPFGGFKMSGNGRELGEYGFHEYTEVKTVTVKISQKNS
# HPGD block = inhibitors of human 15-hydroxyprostaglandin dehydrogenase (HPGD) | P15428 | purified HPGD, NADH fluorescence kinetic, PGE2 substrate | Potency, µM, for inactives: at the top dose activity change, negative = inhibition, hits mostly inhibitors | 150,000 compounds, 4.3% hits | AID 894; active = well fitted inhibition curve with a large enough effect, not every such curve was filed as active; inconclusive = small, poorly fitted or top-dose-only effect, or another doubt; inactive = no such curve, though single readings can be large or run the other way; note: potency is the fitted concentration of half-maximal effect
#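 NADH formation kinetics: reaction with 30 uM PGE2 and 1 mM NAD+ (final), 20 nM enzyme, Tris-HCl pH 8 with Tween 20, after 15 min compound preincubation at room temperature. Fluorescence change, last versus first of five reads.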
# An asterisk follows results filed as active; ? = inconclusive; . = no result given; [ ] = another dose, or the depositor's remark. Shown are actives, neighbours in structure and some others; about 11% of the full set was active somewhere. Unless noted, calls come from the whole dose curve; as a rule, active = well fitted curve in the direction sought with a large enough effect; inconclusive = small, poorly fitted or top-dose-only effect, or another doubt; inactive = no such curve, though single readings can be large; an effect the other way counts as inactive or inconclusive. Unless noted, % is set by controls: 0 for no effect and ±100 for the full control effect.
SMILES,12-hLO inh,IMPase inh,PNC assembly inh,IMPase Li inh,ALDH1A1 inh,HPGD block
CCNc1ncc2ncc(=O)n(C)c2n1,-2%,.,.,-17%,?,?
Cc1cccc(N2CCN(C(=O)c3ccncc3)CC2)c1C,-1%,2,23,11%[38.3 µM],-6%,2%
CCCc1nc(SCC(=O)c2ccc(OC)cc2)c2ccccc2n1,.,.,.,8%,10µM*,.
COc1ccc(N2CCN(C(=O)c3ccc4nc(N5CCCCC5)sc4c3)CC2)cc1,5%,2,?,38%[38.3 µM],?,-24%
CC1CCCN(C(=O)COc2ccc(Nc3ccccc3)cc2)C1 (stereo not given),.,.,.,11%,28µM*,.
COc1ccccc1/C=C/CN1CCCC(CO)(Cc2cccc(Cl)c2)C1 (stereo not given),.,.,.,14%,?,.
Cc1ccc(C=Nc2ccccc2C(N)=O)cc1,0%,-3,-113*,-12%[38.3 µM],?,?
COc1ccccc1-c1nnc(Nc2nc3c(OC)cccc3s2)o1,0%,0,-87*,?,?,?
O=C1C=C[C@@H](O)[C@H]2[C@@H]3C(=O)N(Cc4ccc5c(c4)OCO5)C(=O)[C@@H]3CC[C@H]12,.,.,.,.,-8%[13.5 µM],.
Clc1ccccc1Nc1ncnc2c1nnn2Cc1ccccc1,-9%,5,?,10%[38.3 µM],?,22µM*
O=C(O)c1cccc(N2C(=O)/C(=C/c3ccc(SCc4ccc(Cl)cc4)o3)SC2=S)c1,.,.,.,8%,25µM*,.
Cc1ccccc1NC(=O)CN1C(=O)S/C(=C\c2ccc(-c3cc(C(=O)O)ccc3C)o2)C1=O,.,.,.,11%,28µM*,.
CCc1ccccc1NC(=O)c1nnn(CC(=O)Nc2cccc(C)c2C)c1N,-1%,?,21,10µM*,?,?
COCCOC(=O)c1c(C)n(S(=O)(=O)c2ccc(C)cc2)c2ccc(NS(=O)(=O)c3ccc(C)cc3)cc12,.,2,.,.,.,.
COc1cccc(N2CCN(C(=O)C3CCCN(S(=O)(=O)c4ccc(Br)s4)C3)CC2)c1 (stereo not given),.,15,.,.,.,.
Cc1ccc(O)c(N=Cc2cc(Cc3ccccc3)cc([N+](=O)[O-])c2O)c1,.,.,.,6%,14µM*,.
O=C(C1c2ccccc2Oc2ccccc21)N1CCN(c2ccc(Cl)cc2)CC1,7%,7,-89*,47%[38.3 µM],-1%,-14%
CC(C)C[C@H](NC(=O)[C@H](CCCCN)NC(=O)[C@H](CCCNC(=N)N)NC(=O)[C@H](C)NC(=O)[C@H](CO)NC(=O)[C@H](CCCCN)NC(=O)[C@H](CCCNC(=N)N)NC(=O)[C@H](C)NC(=O)CNC(=O)[C@@H](NC(=O)[C@H](Cc1ccccc1)NC(=O)CNC(=O)CNC(=O)[C@@H](N)Cc1ccccc1)[C@H](C)O)C(=O)N[C@@H](C)C(=O)N[C@@H](CC(N)=O)C(=O)N[C@@H](CCC(N)=O)C(=O)O,.,.,.,3%,4%,.
CCN1C(=O)c2cccc3c(NC(=O)c4cccc(N5C(=O)CCC5=O)c4)ccc1c23,1%,15,4,13%[38.3 µM],2µM*,-14%
CCCSc1nc2sc3c(c2c(=O)n1-c1ccc(C)cc1)CCCC3,.,-3,.,.,.,.
N#Cc1c(SCC(=O)OCc2ccccc2)nsc1SCC(=O)OCc1ccccc1,6%,4,-101*,18%[38.3 µM],-5%,-7%
CCOC(=O)C1=NN(C(=O)Cc2ccccc2)C(O)(c2ccc(Cl)cc2)C1 (stereo not given),0%,.,-3,18%,?,-18%
CCOC(=O)C1=C(Cc2ccc(F)cc2)C(=O)c2ccccc2C1=O,?,14,?,36%[38.3 µM],?,7.9µM*
O=C1C[C@H]2OCC=C3CN4CC[C@@]5(C(=O)O)[C@H](N1)C2[C@H]3C[C@H]45 (stereo not given in full),.,.,.,2%,-5%[13.5 µM],-1%
CN1CCN(S(=O)(=O)c2ccc(Sc3nnnn3-c3ccccc3)c([N+](=O)[O-])c2)CC1,2%,.,8,-5%,-56%,-11%
SMILES,12-hLO inh,IMPase inh,PNC assembly inh,IMPase Li inh,ALDH1A1 inh,HPGD block
CC(=C1C(=O)c2ccccc2C1=O)N1CCN(CCN=CC2=C(O)CC(C)(C)CC2=O)CC1,3%,.,31,-6%,14µM*,-4%
Cc1ccc2c(CN3CCCc4ccccc43)cc(=O)oc2c1C,-19%,-4,?,?,16µM*,-14%
CC1Cn2c(nnc2-c2cccc(Cl)c2)S1 (stereo not given),2%,-14,-17,3%,7%,-29%
c1ccc(/C(=N/Nc2nc3ccccc3s2)c2ccccn2)cc1,3%[11.4 µM],.,.,16%,?,-6%
Cc1ccccc1NC(=O)CC1(c2ccc(N(C)C)cc2)C(=O)c2ccccc2C1=O,-1%,0,-90*,10%[38.3 µM],13µM*,-20%
CCn1c(SCC(=O)N/N=C/c2ccc(C)s2)nc2ccccc21,0%,.,4,6%,?,-21%
CCN=c1scc(-c2ccco2)n1/N=C/c1ccc(OC)c(O)c1,-14%,16,-11,-1%[38.3 µM],?,-11%
O=C(N/N=C/c1ccccc1O)c1cccc(C(F)(F)F)c1,0%,.,-94*,-5%,6%,-23%
COc1ccc(OCC(=O)NC(=S)Nc2ccc3c4c(cccc24)CC3)cc1,-2%,.,-11,7.1µM*,16µM*,?
Cc1nn(-c2ccccc2)c(Cl)c1/C=N/NC(=O)CNC(=O)c1ccccc1Cl,-2%,.,75,16%,7.1µM*,-11%
CC(=O)c1cc(F)c(N2CCN(c3ccc([N+](=O)[O-])cc3F)CC2)cc1C,-8%,4,?,-5%[38.3 µM],-17%,-20%
COc1ccc(/C=C/CN2CCCC(CO)(Cc3cccc(Cl)c3)C2)cc1 (stereo not given),.,.,.,23%,20µM*,.
ON=C1CCCCC1,0%,.,.,1%,2%,-2%
Cn1ncc(Br)c1C(=O)NC(=S)N1CCN(c2ccccn2)CC1,-1%,.,25,0%,-17%,-10%
CCOc1ccc(N2C(=O)CC(Sc3n[nH]c(-c4ccccc4)n3)C2=O)cc1 (stereo not given),.,.,.,5%,0.45µM*,.
Nc1nc2c(ncn2C2OC(COC(=O)c3ccccc3)C(OC(=O)c3ccccc3)C2OC(=O)c2ccccc2)c(=O)[nH]1 (stereo not given),-10%,.,.,0%,2%,-4%

# Screening data: PubChem, National Center for Advancing Translational Sciences (NCATS)
